PubChem BioAssay
The source made the active and inactive calls. Unless noted, the rule behind the calls is not given here.

What was measured:
[1] = compound effects on lung adenocarcinoma cell viability – A549, calcein-AM fluorescence, 48 h, basal, profiling panel (AID 1162); details: higher = more signal; note: test concentration not given here
[2] = compound effects on differentiated 3T3-L1 adipocyte viability – cell-based, 3T3-L1 adipocytes, calcein-AM fluorescence, 48 h, basal, profiling panel (AID 1163); details: 3T3-L1 adipocytes viability, higher = more signal; note: test concentration not given here
[3] = compound effects on hepatocellular carcinoma cell viability – HepG2, calcein-AM fluorescence, 48 h, basal, profiling panel (AID 1164); details: higher = more signal; note: test concentration not given here
[4] = compound effects on multiple myeloma cell viability – MM1S, calcein-AM fluorescence, 48 h, basal, profiling panel (AID 1165); details: higher = more signal;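 note: viability of MM1S multiple myeloma cells under basal unstimulated conditions; test concentration not given here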
[5] = calcein-AM signal in unstimulated myeloma cells – cell-based, calcein-AM fluorescence, 48 h, PK04 Diversity Set, profiling panel (AID 1166); details: RPMI8226 myeloma viability, higher = more signal;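 note: cells grown under basal conditions without added stimulus; test concentration not given here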
[6] = JC-1 mitochondrial signal, unstimulated HepG2 cells – cell-based, JC-1 fluorescence, 24 h, 100 nL compound, profiling panel (AID 1167); details: HepG2 mitochondrial potential, higher = more signal; note: test concentration not given here
[7] = JC-1 mitochondrial signal, unstimulated adipocytes – cell-based, JC-1 fluorescence, 3T3-L1 adipocytes, 24 h, 100 nL compound, profiling panel (AID 1168); details: JC-1 mitochondrial fluorescence, higher = more signal, called active from +8 up or from −8 down; note: test concentration not given here
[8] = JC-1 mitochondrial signal, unstimulated myeloma cells – cell-based, JC-1 fluorescence, RPMI8226, 24 h, 100 nL compound, profiling panel (AID 1169); details: JC-1 mitochondrial potential fluorescence, higher = more signal; note: test concentration not given here
[9] = JC-1 mitochondrial signal, unstimulated MM1S myeloma – cell-based, JC-1 fluorescence, 24 h, 100 nL compound, profiling panel (AID 1170); details: MM1S mitochondrial potential, higher = more signal; note: test concentration not given here
[10] = resazurin metabolic signal in A549 cells – cell-based, resazurin fluorescence, 24 h, PK04 Diversity Set, profiling panel (AID 1171); details: A549 viability, higher = more signal, called active from +8 up or from −8 down; note: test concentration not given here
[11] = resazurin metabolic signal in HepG2 cells – cell-based, resazurin fluorescence, 24 h, PK04 Diversity Set, profiling panel (AID 1172); details: HepG2 viability, higher = more signal; note: test concentration not given here
[12] = budding yeast growth changes without added modifier – OD600, strain BY4716, 24 h, basal condition, primary screen (AID 1173); details: S. cerevisiae BY4716 growth, OD600, 24 h; higher = more signal, called active from +8 up or from −8 down
[13] = viability profiling in MM1S myeloma cells – cell-based, resazurin fluorescence, basal, 24 h, PK04 Diversity Set, profiling panel (AID 1174); details: higher = more signal, called active from +8 up or from −8 down; note: test concentration not given here
[14] = biological target: Dihydroorotate dehydrogenase (quinone), mitochondrial (Plasmodium falciparum (isolate 3D7)) (UniProt Q08210); assay: inhibition of P. falciparum DHODH – biochemical, C-terminal His tag, absorbance 600 nm, primary screen (AID 1175); details: PfDHODH enzyme, DCIP absorbance 600 nm; higher = more signal, called active from +8 up or from −8 down;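 note: recombinant parasite enzyme with a five histidine tag at its C terminus; test concentration not given here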
[15] = inhibition of PAO1 biofilm formation – strain PAO1, LB-PBS medium, absorbance 600 nm, primary screen (AID 1176); note: test concentration not given here; details: P. aeruginosa PAO1 growth/biofilm, A600, 12 h; higher = more signal
[16] = growth modulation of vineyard yeast isolate – strain RM11-1a, OD600, basal, 24 h, primary screen (AID 1177);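 note: cultures grown under basal conditions with no added stressor; test concentration not given here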; details: S. cerevisiae RM11-1a growth, OD600, 24 h; higher = more signal, called active from +8 up or from −8 down
[17] = growth of efflux-deficient E. coli DRC39 – strain DRC39, OD650, 24 h, E. coli filamentation inducers, primary screen (AID 1178);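 note: growth measured as culture turbidity by optical density at 650 nm; test concentration not given here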; details: E. coli DRC39 acrAB, higher = more signal, called active from +8 up or from −8 down
[18] = growth of efflux-deficient E. coli DRC39 – strain DRC39, OD650, 48 h, E. coli filamentation inducers, primary screen (AID 1179);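 note: screen aims at cell division blockers that make cells filament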; details: E. coli DRC39 delta-acrAB growth, higher = more signal, called active from +8 up or from −8 down
[19] = viability profiling in RPMI8226 myeloma cells – cell-based, resazurin fluorescence, basal, 24 h, PK04 Diversity Set, profiling panel (AID 1180); details: higher = more signal;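 note: RPMI8826 multiple myeloma cell line at 5000 cells per well; test concentration not given here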
[20] = biological target: E3 ubiquitin-protein ligase XIAP (Homo sapiens) (UniProt P98170); assay: small molecules binding XIAP protein – biophysical, small-molecule microarray, fluorescence 635 nm, primary screen (AID 1181); details: higher = more signal;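 note: score merges 667 nm emission and signal to noise over triplicate slides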
E3 ubiquitin-protein ligase XIAP (Homo sapiens), sequence (P98170 whole entry, looked up): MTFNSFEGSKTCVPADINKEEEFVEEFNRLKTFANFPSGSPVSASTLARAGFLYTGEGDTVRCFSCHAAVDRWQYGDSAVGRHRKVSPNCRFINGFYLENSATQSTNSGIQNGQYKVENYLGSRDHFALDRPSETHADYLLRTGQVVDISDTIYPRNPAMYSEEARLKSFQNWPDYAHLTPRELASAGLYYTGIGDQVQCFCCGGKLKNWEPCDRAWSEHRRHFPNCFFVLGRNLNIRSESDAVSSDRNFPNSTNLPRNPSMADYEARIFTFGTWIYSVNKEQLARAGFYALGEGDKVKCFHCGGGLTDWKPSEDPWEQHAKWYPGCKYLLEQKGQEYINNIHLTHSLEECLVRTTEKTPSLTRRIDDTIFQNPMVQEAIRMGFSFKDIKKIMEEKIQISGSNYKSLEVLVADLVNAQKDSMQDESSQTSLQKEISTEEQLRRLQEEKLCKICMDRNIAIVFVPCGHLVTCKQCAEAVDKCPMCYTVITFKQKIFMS

Dihydroorotate dehydrogenase (quinone), mitochondrial (Plasmodium falciparum (isolate 3D7)), sequence (Q08210 whole entry, looked up): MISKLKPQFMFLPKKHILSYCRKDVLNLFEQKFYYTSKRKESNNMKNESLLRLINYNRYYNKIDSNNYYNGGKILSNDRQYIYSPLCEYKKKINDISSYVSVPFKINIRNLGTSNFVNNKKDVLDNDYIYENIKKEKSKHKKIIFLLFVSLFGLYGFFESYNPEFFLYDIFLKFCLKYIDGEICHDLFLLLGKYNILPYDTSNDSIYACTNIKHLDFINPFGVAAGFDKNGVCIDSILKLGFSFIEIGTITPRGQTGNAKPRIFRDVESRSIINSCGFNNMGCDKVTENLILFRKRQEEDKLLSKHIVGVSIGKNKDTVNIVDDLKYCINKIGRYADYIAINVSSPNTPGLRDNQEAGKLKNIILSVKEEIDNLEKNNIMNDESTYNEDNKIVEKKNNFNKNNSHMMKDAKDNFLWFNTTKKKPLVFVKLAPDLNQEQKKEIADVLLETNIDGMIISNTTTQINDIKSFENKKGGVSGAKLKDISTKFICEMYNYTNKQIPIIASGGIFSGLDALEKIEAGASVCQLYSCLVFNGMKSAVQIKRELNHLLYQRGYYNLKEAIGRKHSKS

Compound	z-score [1]	z-score [2]	z-score [3]	z-score [4]	z-score [5]	z-score [6]	z-score [7]	z-score [8]	z-score [9]	z-score [10]	z-score [11]	z-score [12]	z-score [13]	composite z-score [14]	z-score [15]	z-score [16]	z-score [17]	z-score [18]	z-score [19]	composite z-score [20]
COc1ccc(C#Cc2ccc3c(c2)[C@]2(C(=O)N3)[C@H](c3ccc(OCCO)cc3)N3[C@H](c4ccccc4)[C@H](c4ccccc4)OC(=O)[C@H]3[C@@H]2C(=O)NC[C@H](O)c2ccccc2)cc1	0.357	-0.177	1.08	0.373	-1.46	-1.04	4.7 (inactive)	-0.808	-1.4	0.0652 (inactive)	0.0814	3.07 (inactive)	-0.883 (inactive)	-18.4 (active)	2.34 (inactive)	4.84 (inactive)	0.595 (inactive)	0.863 (inactive)	-1.08	0.18
CS(=O)(=O)CCOC(=O)C1=CC(CCCO)=CC(c2ccc(CN3CCCC3)cc2)N(Cc2sc3ccccc3c2Cl)C=C1C(=O)OCCS(C)(=O)=O (stereo not given)	0.389	0.958	0.888	-1.59	0.16	2.41	0.0187 (inactive)	-0.544	-0.299	0.328 (inactive)	-0.518	-2.76 (inactive)	-0.0646 (inactive)	-0.449 (inactive)	-0.259 (inactive)	0.34 (inactive)	0.285 (inactive)	0.309 (inactive)	-0.0127	-0.247
C=CC[C@]1(C(=O)N2CCCCC2)N=C(c2ccc(OCCCO)cc2)O[C@H]1c1ccccc1CN=[N+]=[N-]	-0.416	0.132	0.61	-1.11	-1.15	0.574	0.32 (inactive)	-1.31	-0.576	0.482 (inactive)	0.948	-1.03 (inactive)	-0.398 (inactive)	-0.709 (inactive)	-0.124 (inactive)	0.0349 (inactive)	0.552 (inactive)	1.11 (inactive)	0.128	0.354
O=C1OCCC/C=C\[C@H]2OC34C=CCN(c5ccc6ccccc6c5)C(=O)[C@H]3N(CCO)C(=O)[C@@H]4C12 (stereo not given in full)	0.451	1.91	-0.569	1.3	-0.205	-0.00127	-0.622 (inactive)	-0.0898	1.03	-1.48 (inactive)	-0.75	0.307 (inactive)	-0.997 (inactive)	0.257 (inactive)	-0.634 (inactive)	0.571 (inactive)	-0.937 (inactive)	-1.04 (inactive)	-0.15	0.275
N[C@@H](Cc1ccccc1)C(=O)NCc1cn(Cc2ccccc2)nn1	0.322	0.0811	-0.256	-0.0838	-1.11	0.178	-0.0638 (inactive)	0.556	0.919	0.825 (inactive)	0.68	-1.38 (inactive)	0.323 (inactive)	-0.777 (inactive)	-0.452 (inactive)	-0.0114 (inactive)	1.35 (inactive)	0.614 (inactive)	0.449	-0.227
NC(=O)NCC#Cc1ccc2c(c1)[C@]1(C(=O)N2)[C@H](c2ccccc2OCCO)N2[C@H](c3ccccc3)[C@H](c3ccccc3)OC(=O)[C@H]2[C@@H]1C(=O)O	-0.371	-0.161	-1.06	-0.253	0.713	-0.716	0.485 (inactive)	0.689	-0.394	1.73 (inactive)	1.87	-0.462 (inactive)	0.877 (inactive)	-1.96 (inactive)	-0.0199 (inactive)	-0.246 (inactive)	0.614 (inactive)	-0.727 (inactive)	0.327	-0.287
CC(C)NC(=O)[C@@]1(c2ccc([N+](=O)[O-])cc2)CC(=O)N(C2CCCCC2)[C@@H]1c1ccc(CO)cc1	-0.68	-0.773	-0.297	-0.0629	-0.402	1.46	1.4 (inactive)	0.172	-0.123	1.38 (inactive)	1.2	0.178 (inactive)	1.16 (inactive)	1 (inactive)	-0.0249 (inactive)	0.852 (inactive)	0.389 (inactive)	1.29 (inactive)	0.367	0.112
CCCCC[C@H]1OC[C@@]23C=C(Br)[C@@H](CC12)[C@@]1(CO1)C3=O (stereo not given in full)	0.433	-0.0037	-0.424	-2.8	-1.5	-1.76	-0.498 (inactive)	-0.314	-0.824	-0.612 (inactive)	0.213	-8.43 (active)	-0.586 (inactive)	-0.23 (inactive)	0.248 (inactive)	-0.984 (inactive)	-0.662 (inactive)	-0.666 (inactive)	-0.0702	0.144
C=CCNC(=O)[C@@H]1[C@H]2C(=O)O[C@H](c3ccccc3)[C@H](c3ccccc3)N2[C@H](c2ccc(OCCO)cc2)[C@@]12C(=O)N(C(=O)OCCOC)c1ccc(C#Cc3ccc(OC)cc3)cc12	-0.528	0.786	-0.834	-0.845	-1.32	-0.638	0.8 (inactive)	-0.813	-0.82	0.927 (inactive)	-0.0068	1.21 (inactive)	0.279 (inactive)	-0.0464 (inactive)	2.08 (inactive)	2.57 (inactive)	-0.709 (inactive)	-0.73 (inactive)	0.725	0.102
